Common to all, as to assay: NCI-60 one-dose screen, 48 h (100 = growth as untreated, 0 = no growth, -100 = all killed)
Assay [1] deals with SR leukemia. Particulars: 10 µM unless noted.
Assay [2] deals with RPMI-8226 leukemia. The note with it: 10 µM.
The test system of assay [3] is OVCAR-8 ovarian. Particulars: 10 µM unless noted.
The subject of assay [4] is OVCAR-5 ovarian. Particulars: 10 µM unless noted.
The subject of assay [5] is OVCAR-4 ovarian. The note with it: 10 µM unless noted.
The test system of assay [6] is SK-OV-3 ovarian. The note with it: 10 µM.
The test system of assay [7] is IGROV1 ovarian. The note with it: 10 µM unless noted.
Assay [8] relates to OVCAR-3 ovarian. The note with it: 10 µM unless noted.
Assay [9] concerns HS 578T breast. The note with it: 10 µM unless noted.
Assay [10] deals with NCI/ADR-RES ovarian. Particulars: 10 µM unless noted.
Assay [11] deals with T-47D breast. Particulars: 10 µM.
For assay [12], the system named is BT-549 breast. Particulars: 10 µM unless noted.
The test system of assay [13] is MDA-MB-435 melanoma. Particulars: 10 µM unless noted.
For assay [14], the system named is SW-620 colon. Particulars: 10 µM unless noted.
For assay [15], the system named is MCF7 breast. Particulars: 10 µM unless noted.
Assay [16] concerns HCT-116 colon. The note with it: 10 µM unless noted.
The test system of assay [17] is HCC-2998 colon. The note with it: 10 µM unless noted.
For assay [18], the system named is KM12 colon. Particulars: 10 µM unless noted.

This is part of a sample that, as a whole, favours compounds with a hit. Of some 83,000 tested, about 20% had one in any assay.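 Treatment: one concentration, 48 hours, 96-well format. Scoring: percent growth, with anything below 10 considered active.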 Values without a mark were called inactive. The source made the active and inactive calls.

In the case of `CC(C)N1CCN(c2ccc(OC[C@H]3CO[C@](Cn4cncn4)(c4ccc(Cl)cc4Cl)O3)cc2)CC1`, the growth in assay [1] is 58.1%; in assay [2], 88.7%; in [3], 100%; in assay [4], 85.1%; in assay [5], 99.2%; in assay [6], 94%. Moreover, the growth in assay [7] is 104%; in assay [8], 102%; in assay [9] it was 84%; in assay [10], 88.1%; in assay [11], 105%; in [12] it was 84.4%. Further, the growth in assay [13] is 69.7%; in assay [14] it was 98.4%; in assay [15] it was 95%; in assay [16], 77.7%; in assay [17] it was 104%; in assay [18] it was 95.4%.
As for `Cc1nc2cc(Nc3nc(N4CCOCC4)nc(N4CCN(C)CC4)n3)ccc2n1Cc1ccccc1`, the growth in [1] was 93%; in [2] it was 102%; in assay [3], 98.3%; in assay [4] it was 96.7%; in assay [5], 100%; in [6], 103%. Besides, the growth in assay [7] is 103%; in [8], 115%; in assay [9], 108%; in assay [10], 110%; in assay [11], 99.6%; in assay [12], 103%. In addition, the growth in [13] is 100%; in assay [14], 104%; in [15] it was 98.8%; in assay [16], 98.2%; in assay [17], 113%; in assay [18], 115%.
In the case of `CCCCC(=O)N/N=C/c1cc(I)cc(I)c1O`, the growth in assay [1] was 16.8%; in [2] it was 53%; in assay [3], 36.6%; in assay [4], 59.6%; in assay [5] it was 34.1%; in assay [6] it was 58.6%. Moreover, the growth in assay [7] was 35.8%; in assay [8], 18.7%; in [9], 76.6%; in assay [10], 23.9%; in assay [11], 52.1%; in assay [12] it was 55.2%. Further, the growth in assay [13] was 56.7%; in [14], 54.6%; in assay [15] it was 41.5%; in assay [16] it was 15.1%; in assay [17], 66.5%; in [18] it was 53.2%.
Turning to `O=C1CC2c3cc(-c4cc5ccccc5o4)ccc3CCN2C(=O)N1c1ccccc1` (centres undefined), the growth in assay [1] was 57.6%; in [2], 68.1%; in assay [3] it was 88.4%; in assay [4], 97.9%; in assay [5] it was 84.7%; in assay [6], 80%. Moreover, the growth in assay [7] was 84.6%; in [8], 99.3%; in [9] it was 107%; in assay [10], 81.4%; in [11], 57.4%; in [12], 92.2%. Besides, the growth in assay [13] was 89.3%; in assay [14], 111%; in assay [15] it was 88.6%; in [16], 75.3%; in assay [17], 110%; in assay [18], 101%.
`Cc1nc2cc(Nc3nc(NCCN)nc(Nc4ccc(F)cc4)n3)ccc2n1Cc1ccccc1`: the growth was -26.5% (active) in assay [1]; -45% (active) in [2]; 89.1% in [3]; 106% in assay [4]; 77% in assay [5]; 95.5% in assay [6]. The growth in assay [7] is 81.4%; in assay [8], 86.7%; in [9], 102%; in [10], 103%; in assay [11] it was 69.1%; in assay [12], 90%. Also, the growth in [13] is 80.4%; in assay [14], 73.9%; in assay [15], 68.8%; in assay [16], 60.3%; in assay [17], 70.6%; in [18] it was 70.6%.
For `O=C(NCc1cccnc1)c1ccc([N+](=O)[O-])o1`, the growth in [1] is 23%; in [2] it was 52.8%; in [3], 4.23% (active); in [4] it was -1.25% (active); in assay [5], 63.9%; in assay [6], 32.3%. Further, the growth in assay [7] was 33.7%; in [8] it was -4.71% (active); in [9], -9.03% (active); in [10] it was -29.1% (active); in assay [11] it was 57%; in assay [12], 4.28% (active). Moreover, the growth is -19.9% (active) in assay [13]; -65.3% (active) in [14]; 13.9% in assay [15]; -4.08% (active) in [16]; -97.6% (active) in [17]; 0.0106% (active) in assay [18].
Take `COc1ccc(/C=C2\CN(Cc3cn(CCCNc4ccnc5cc(Cl)ccc45)nn3)C/C(=C\c3ccc(OC)c(OC)c3)C2=O)cc1OC`: the growth is -11.8% (active) in assay [1]; -35.5% (active) in assay [2]; 6.8% (active) in [3]; 2.05% (active) in assay [4]; 21.3% in [5]; 36.5% in [6]. In addition, the growth was 31.7% in assay [7]; 12.7% in assay [8]; 34% in assay [9]; 94.4% in assay [10]; 49.5% in [11]; -56.1% (active) in [12]. Besides, the growth in [13] was -28.9% (active); in [14] it was -16.7% (active); in assay [15], 36.9%; in [16] it was -64.6% (active); in assay [17], -87% (active); in assay [18] it was -64% (active).
Regarding `CCOC(=O)C(CC(c1ccccc1)N1CCCCC1)[N+](=O)[O-]` (centres undefined), the growth in assay [1] is 77.7%; in assay [2], 57.9%; in [3], 87.1%; in assay [4], 104%; in assay [5], 96.5%; in [6] it was 97.7%. Also, the growth in [7] was 76.3%; in assay [8], 53.3%; in assay [9], 98.6%; in [10], 61.4%; in assay [11], 59.1%; in assay [12] it was 94.8%. Also, the growth was 93.7% in assay [13]; 84.9% in assay [14]; 63.3% in assay [15]; 54.8% in assay [16]; 108% in assay [17]; 37.8% in assay [18].

For the origin of these results see PubChem BioAssay (NCI).
